Measured values published in PubChem BioAssay (NCI).
The panel holds about 79,000 compounds, 15% with a hit somewhere; the sample as a whole holds those more often. Cut-off read from the data, not from the text of the source: active = growth inhibition above about 70%; inactive = the rest.

How the values were obtained:
[1] = NCI Yeast Anticancer Drug Screen. Data for the rad50 strain (AID 155);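 note: 0% = growth of vehicle-only cultures of the same strain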; settings: S. cerevisiae rad50 strain growth inhibition; at 50.0 µM; hits give high values
Method in brief: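 Compounds were tested on a yeast strain with an engineered DNA damage repair alteration; the reported value is growth inhibition normalised to vehicle treatment.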

[2] = NCI Yeast Anticancer Drug Screen. Data for the mec2-1 strain (AID 157); settings: S. cerevisiae mec2-1 strain, at 50.0 µM, hits give high values
Method in brief: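 Vehicle-treated cultures served as reference for growth inhibition of compound-exposed mec2-1 yeast.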

[3] = NCI Yeast Anticancer Drug Screen. Data for the sgs1 mgt1 strain (AID 161);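 note: 0% = growth of cultures given vehicle only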; settings: S. cerevisiae sgs1 mgt1 strain, at 50.0 µM, hits give high values
Method in brief: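 Mutant yeast exposed to compound; growth scored against vehicle-only wells.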

[4] = NCI Yeast Anticancer Drug Screen. Data for the cln2 rad14 strain (AID 165);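 note: 0% = growth equal to vehicle treated cultures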; settings: S. cerevisiae cln2 rad14 strain, at 50.0 µM, hits give high values
Method in brief: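 Each compound was tested on cln2 rad14 yeast. Inhibition of growth was calculated against vehicle-exposed controls.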

[5] = NCI Yeast Anticancer Drug Screen. Data for the bub3 strain (AID 167); settings: S. cerevisiae bub3 mutant strain, at 50.0 µM, hits give high values
Method in brief: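 Growth of a checkpoint-deficient yeast mutant is measured after compound exposure. Values represent inhibition relative to vehicle.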

[6] = NCI Yeast Anticancer Drug Screen. Data for the mlh1 rad18 strain (AID 175); settings: S. cerevisiae mlh1 rad18 strain growth inhibition; at 50.0 µM; hits give high values
Method in brief: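 Vehicle-treated cultures served as the reference for growth inhibition in a yeast strain carrying DNA damage repair alterations exposed to each compound.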

Measured: growth inhibition

O=c1[nH]cnc2c1ncn2CCCCc1ccccc1
inactive: [1] 8.4% | [2] -5.25% | [3] 8.45% | [4] 0.9% | [5] 5.7% | [6] 14.8%

CCOC(CCCl)c1ccc(C)cc1 (configuration not stated)
inactive: [1] -25.2% | [2] -42.2% | [3] -20.4% | [4] 20.1% | [5] -33.6% | [6] -20.5%

C/C(N=NS(=O)(=O)c1ccc(C)cc1)=C1\C=CC=CN1O
inactive: [1] -15.9% | [2] -14.7% | [3] -6.9% | [4] -1% | [5] -2.85% | [6] -11.9%

N=C(N)n1ncc2c1CCCC2=O
inactive: [1] -17.4% | [2] 19.9% | [3] -6.1% | [4] -20.2% | [5] 6.1% | [6] 1.75%

CC#CCN(C(C)C)C(C)C
inactive: [1] 15.4% | [2] 8.3% | [3] -11.4% | [4] -34.5% | [5] -21.5% | [6] -27.1%

N#Cc1c(C#N)c(-c2ccccc2)n(-c2ccccc2)c1N
inactive: [1] 10.7% | [2] 12% | [3] -29.7% | [4] -12.8% | [5] -11.2% | [6] -22.1%

CCN(CC)CCSC(=O)C(O)(c1ccccc1)c1cccc(C)c1 (configuration not stated)
inactive: [1] 9.1% | [2] 10.1% | [3] -2.2% | [4] -11.9% | [5] -1.4% | [6] 10.6%

O=C(NNC(=S)S)c1ccncc1
inactive: [1] 7.5% | [2] 2.4% | [3] -1.2% | [4] -8.95% | [5] 11.7% | [6] 21.9%

Cc1ccc2c(Nc3ccc(NS(C)(=O)=O)cc3C)c3ccccc3nc2c1
inactive: [1] 42.4% | [2] -27.4% | [3] 6.2% | [4] 4.2% | [5] 4.25% | [6] -23.5%

O=C(c1ccccc1)c1c[nH]c(=O)[nH]c1=O
inactive: [1] -17.1% | [2] 10.2% | [3] -3% | [4] -3.2% | [5] 0.4% | [6] -26.9%

CSC1=NC=C(C#N)C2=NC(c3c(F)cccc3Cl)NN12 (configuration not stated)
inactive: [1] 30.3% | [2] 7.65% | [3] 35.3% | [4] 26.2% | [5] 24.6% | [6] 26.8%

COc1cc(OC)cc(OCc2nc3cc(C(F)(F)F)ccc3nc2-c2ccccc2)c1
inactive: [1] -17.8% | [2] -3.5% | [3] 5.9% | [4] -6.2% | [5] -0.95% | [6] -53.8%

O=C(O)c1ccc(C(=O)c2ccccc2C(=O)O)cc1C(=O)O
inactive: [1] -8.75% | [2] 5% | [3] -44% | [4] 43.3% | [5] -23.1% | [6] -24.8%

NC(=O)NCSCNC(N)=O
inactive: [1] -0.7% | [2] -0.2% | [3] -7.35% | [4] 8.15% | [5] -2.75% | [6] 4.5%

O=S(=O)(O)c1ccc(Nc2ccnc3cc(Cl)ccc23)cc1
inactive: [1] -21.4% | [2] -32.1% | [3] -39.8% | [4] -3.9% | [5] -29.1% | [6] -10%

O=CNCCN(C=O)CCO
inactive: [1] -28.6% | [2] -29.9% | [3] -31.9% | [4] 1.85% | [5] -12% | [6] -9.55%

CC1(C)OCC(Cc2ccc3c(c2)OCO3)CO1
inactive: [1] 1.7% | [2] -11.1% | [3] -5.75% | [4] -32.2% | [5] 22.5% | [6] 2.25%

FC(F)(F)c1ccc2nc[nH]c2c1
inactive: [1] 5.3% | [2] -10.2% | [3] -3.15% | [4] -10.4% | [5] 9.6% | [6] 6.95%

C[N+](C)(N)Cc1csc(-c2ccc(Cl)cc2)n1
inactive: [1] -31.3% | [2] -39.3% | [3] -12.7% | [4] -8.1% | [5] -24.6% | [6] -10.5%

CCCCCCCCCCCCCCCCCCCCCC
inactive: [1] -28.1% | [2] -26.1% | [3] -8.7% | [4] 0% | [5] -25.9% | [6] -18.1%

c1ccc(COC2COC(OCc3ccccc3)C(OCc3ccccc3)C2OCc2ccccc2)cc1 (configuration not stated)
inactive: [1] 1.05% | [2] -3.45% | [3] 3.4% | [4] -36.4% | [5] 12.4% | [6] -3.3%

COc1cc(Br)c(CC2c3cc(OC)c(OC)cc3CCN2C)cc1OC (configuration not stated)
inactive: [1] -17% | [2] -25.4% | [3] -9.75% | [4] 3.2% | [5] -7.95% | [6] -13.4%

CCCCCCCCCCCC(=O)OCc1ccccc1
inactive: [1] -3.9% | [2] 17.8% | [3] 3.1% | [4] 18.2% | [5] -3.5% | [6] 25.8%

O=C1CSC(c2ccccc2)N1O (configuration not stated)
inactive: [1] -11.4% | [2] -5% | [3] -22% | [4] -51.5% | [5] -7.5% | [6] -7.7%

Cc1ccc(SC(=O)N2C(=S)NC(=NC3CCCCC3)C23CCCCC3)cc1
inactive: [1] -14% | [2] -9.05% | [3] -4.05% | [4] -41.3% | [5] -32.5% | [6] -24.5%

O=C1NCC(c2ccccc2)(c2ccccc2)O1
inactive: [1] 26.9% | [2] 11.3% | [3] 10.3% | [4] 11.8% | [5] 4.45% | [6] 19.4%

Cc1cccc(-n2c(N)cc(=O)[nH]c2=S)n1
inactive: [1] -11.5% | [2] -2.2% | [3] -7.8% | [4] -38.4% | [5] -10.1% | [6] -4.15%

CCOC(=O)C(C)Oc1ccc(Cn2ccnn2)cc1 (configuration not stated)
inactive: [1] -20.1% | [2] -1.25% | [3] 15.9% | [4] -4.05% | [5] 3.1% | [6] 6.25%

COc1ccc2c(c1)C(=O)N1CCOC1C2C(=O)O (configuration not stated)
inactive: [1] 0.1% | [2] -31.8% | [3] -9.5% | [4] 11.3% | [5] -0.8% | [6] -30.3%

COc1ccc(OC)c(CCCCC(N)=O)c1
inactive: [1] -19.8% | [2] -8.2% | [3] 7.3% | [4] 1.4% | [5] 0.5% | [6] -9.55%

Cc1cc(Cl)c(Cl)cc1N
inactive: [1] -11.6% | [2] -7.2% | [3] 5.6% | [4] -9.65% | [5] 12.1% | [6] 12.4%

COc1ccc2c(c1)CCCN1Cc3cc(OC)c(OC)cc3CC21 (configuration not stated)
inactive: [1] -29.7% | [2] 8.65% | [3] -33.8% | [4] 14% | [5] -1.1% | [6] -3.9%

OCCN(CCO)c1ccc2c(C(F)(F)F)cc(C(F)(F)F)nc2n1
inactive: [1] 0.45% | [2] -8.25% | [3] 15.8% | [4] 0.7% | [5] 10.6% | [6] 16.1%

O=c1[nH]c2cc([N+](=O)[O-])ccc2nc1/C(=N/Nc1ccccc1)C(O)c1ccco1 (configuration not stated)
inactive: [1] 7.9% | [2] -17.4% | [3] 9.2% | [4] 16.2% | [5] 6.65% | [6] 25.3%

CCC(C)[N+](=O)[O-] (configuration not stated)
inactive: [1] 3.6% | [2] -5.1% | [3] -5.55% | [4] -2.15% | [5] 0.75% | [6] 3.1%

O/N=C1/CCCCc2ccccc21
inactive: [1] -13.4% | [2] 0.95% | [3] -21.2% | [4] -29.7% | [5] -14.4% | [6] -15.2%

COc1cc(/C=C(\C)c2ccc3c(c2)OCO3)cc(OC)c1OC
inactive: [1] 15% | [2] 12.6% | [3] 35% | [4] 5.15% | [5] 12.8% | [6] -5.85%

O=C(/C=C(\O)c1ccc(Cl)cc1)C(=O)NN=C(c1ccccc1)c1ccccc1
inactive: [1] 39% | [2] 33.7% | [3] 3.1% | [4] 7.2% | [5] 14.5% | [6] 8.6%

COC1/C=C\OC2(C)Oc3c(C)c(O)c4c(O)c(c5c(c4c3C2=O)NC2(CCN(C)CC2)N=5)=NC(=O)/C(C)=C\C=C\C(C)C(O)C(C)C(O)C(C)C(OC(C)=O)C1C (configuration not stated)
inactive: [1] 2.85% | [2] 3% | [3] -1% | [4] 10.3% | [5] 7% | [6] 3.25%

O=C(c1nc2ccc([N+](=O)[O-])cc2[nH]c1=O)C(O)c1ccc2c(c1)OCO2 (configuration not stated)
inactive: [1] 32.4% | [2] -9.25% | [3] -11.1% | [4] 11.1% | [5] -1.25% | [6] 0.35%

COc1c(-c2ccccc2)c(=O)n2c3cc(C)c(C)cc3n(C)c2c1C#N
inactive: [1] -13.4% | [2] -0.4% | [3] 18.5% | [4] -13.9% | [5] -31.1% | [6] -2.85%

O=C1CN(/N=C/c2ccc(-c3ccc(F)cc3)o2)C(=O)N1
inactive: [1] 10.4% | [2] -0.15% | [3] -20.9% | [4] -26.6% | [5] 5.05% | [6] -3.45%
